# Measured values as given in ChEMBL document CHEMBL3988442, “University of Dundee, Small-Polar-MMV Screening Library” (2021).
# Among all 48,000 compounds or so, about 13,000 (27%) showed an effect of 50% or more. This is one part of the list.
# Tested on: Wolbachia pipientis
# Assay: Anti-Wolbachia Cell-Based Screen
# Type: functional
# Design: scale not given: in the data most compounds retested in dose-response had high values
# Settings: 5 µM
row,SMILES,Percent Effect [%]
1,O=S1(=O)c2cnccc2OC(COc2ccccc2)CN1CC1CC1 (stereo not drawn),96.1
2,CNS(=O)(=O)c1ccc(CN2CCN(Cc3ncccc3C)CC2)cc1,2.71
3,c1ccc(Cc2nnc(CN3CCCCC3Cn3cncn3)o2)cc1 (stereo not drawn),108.9
4,CN(Cc1nnc2n1CCC2)S(=O)(=O)c1ccc(Br)cc1Cl,10.86
5,O[C@@H]1C[C@@H](c2nc(Cc3ccccc3)no2)N(Cc2ncc[nH]2)C1,0.9239
6,COC(=O)c1ccc(C(=O)NCc2ccco2)nc1,-23.57
7,Cc1ccc(NC2CCN(C(=O)c3sccc3C3CC3)CC2)nn1,97.28
8,O=C(c1ncoc1C1CC1)N1CCCN(CCCc2ccccc2)CC1,104.8
9,CC(=O)NCCC(=O)NCc1ccc(Br)cc1Cl,-2.805
10,OC1(CNCCSc2ccccn2)CCCNC1 (stereo not drawn),-44.86
11,COCCn1cc(NC(=O)NC(C)CCc2ccccc2)ccc1=O (stereo not drawn),-2.537
12,Cc1ccc(-c2cn[nH]c2C2CCCN(c3nccc(N)n3)C2)cc1 (stereo not drawn),6.644
13,CN(CC(=O)N1CCCC1)C(=O)c1ccccc1F,15.74
14,N#CCCCS(=O)(=O)N1CCCC1CC(=O)c1cccs1 (stereo not drawn),-18.29
15,COc1cc2c(cc1OC)S(=O)(=O)N(Cc1cc(C)on1)C2=O,-6.413
16,CCN1CCN(C(=O)c2c[nH]c(C(C)C)n2)c2ccccc21,16.43
17,O=C(c1cccs1)N1CC(Oc2ccccc2Cl)C1,11.34
18,COC(=O)CNc1ccc(-c2nc(Cc3ccc(OC)cc3)no2)cn1,-28.16
19,CNC(=O)C1CN(C(=O)c2ccncc2)CCN(S(C)(=O)=O)C1 (stereo not drawn),113
20,O=C(O)C(F)(F)F.c1cnc(N2CCCn3nnc(COCC4CC4)c3C2)nc1,-15.27
21,O=C(c1ccsc1)N1CCc2c(COCc3ccncc3)cncc2C1,6.158
22,CCn1ncnc1C(C)NC(=O)C1CCN(C(=O)COC)CC1 (stereo not drawn),0.6867

row,SMILES,Percent Effect [%]
1,CCn1cc(CN2CCN(C(=O)N3CCOCC3)CC2)cn1,3.548
2,COCCC(=O)N1CCCC1c1cccc(C)c1C (stereo not drawn),3.518
3,O=C(O)c1ccc2[nH]cc(CN3CCCC3)c2c1,2.363
4,CN1CC2(CCN(C(=O)Cc3ccccn3)CC2)OCC1=O.O=C(O)C(F)(F)F,23.75
5,CCCC(=O)NCC(=O)Nc1cc(F)ccc1SCC(F)F,9.844
6,CCc1nnc2n1CCN(C(=O)CN(CC)CC)C2,97.7
7,O=C(O)C(F)(F)F.O=C1CC2(CCN(CC3CC3)C2)CN1c1cccc(F)c1 (stereo not drawn),-1.195
8,COC[C@H]1CCC[C@]12CN(CCc1ccccc1)CCO2.O=C(O)C(F)(F)F,30.11
9,CC(O)CN1CCN(Cc2coc(-c3cccc(Cl)c3)n2)CC1 (stereo not drawn),-12.56
10,CCS(=O)(=O)CCNC(=O)NCc1ccccc1-n1cccn1,-14.43
11,Cc1nc(-c2ccc(CC(=O)N3CCNC(=O)C3)cc2)cs1,-10.4
12,O=S(=O)(Cc1ccccc1)NC[C@H]1Cn2ccnc2CO1,-7.74
13,CC(C)(C)[S+]([O-])CCNC(=O)c1cccc2ncccc12 (stereo not drawn),-2.962
14,CCSc1ccc(C(=O)N2CCCC2C(=O)N2CCOCC2)cn1 (stereo not drawn),144.8
15,CC(C)C(O)C1CCN(c2ccnc(C(=O)NCc3ccco3)c2)CC1 (stereo not drawn),-3
16,COc1cc(S(=O)(=O)Nc2cn[nH]c2)ccc1Br,20.8
17,O=C(CCc1ccsc1)NCC1CCN(c2ccccc2)C1 (stereo not drawn),-7.68
18,Cc1nc(C)n(CC2CN(CC(=O)Nc3nccs3)CCO2)n1 (stereo not drawn),1.962
19,CCC(O)CN(CC(=O)NC(=O)NC1CC1)c1ccccc1 (stereo not drawn),-6.258
20,CCN(CC)c1nc(O)cc(C(C)n2ncc3ccccc3c2=O)n1 (stereo not drawn),150.9
21,CS(=O)(=O)CCCNC1(c2ccc(Br)cc2)CCC1,1.327
22,Cc1noc([C@@H]2C[C@H](NC(=O)NC3CCCCC3)CN2C)n1,-10.92

row,SMILES,Percent Effect [%]
1,CCC[C@H]1CN(c2nccc(OC)n2)C[C@@H]1NS(=O)(=O)N(C)C,12.34
2,CCc1ncc(-c2nccn2-c2cccc(CC(=O)O)c2)cn1,-3.277
3,CCCN(C(=O)c1cnccn1)c1nc2c(s1)CCc1c-2cnn1C,84.76
4,CC(C)CC(=O)N1CCN(Cc2cc(-c3ccncc3)nn2C)CC1,111
5,COC(=O)Cc1cccc(NC(=O)Cc2ccon2)c1,4.933
6,CCC(C)Oc1cc(C(=O)N(c2cccnc2)C(C)C)ccn1 (stereo not drawn),-13.41
7,CCOCC(=O)N1C[C@@H]2COC[C@H](c3nc(C)no3)[C@@H]2C1,1.076
8,O=C(C1CC1)N(CCc1ccccc1)C1CCOC1 (stereo not drawn),-3.562
9,CCc1[nH]c2c(CNc3cc(C)nc(NC)n3)cc(C)cc2c1C,7.086
10,N#Cc1cccc(N2CCC(CO)(CCCc3ccccc3)CC2)n1,-12.61
11,Cc1cc(C)c2nc(CN3CCC(C#N)CC3)cc(O)c2c1,-6.492
12,CC(C)c1nnc(CN2CCCC2C(=O)OCc2ccccc2)o1 (stereo not drawn),4.736
13,O=C(c1cnccn1)N1CC[C@H]2[C@@H]1CCC(=O)N2c1cccnc1,-6.797
14,Cc1csc(CCNC(=O)c2cc3c(nc2O)CCC(C)C3)n1 (stereo not drawn),-7.199
15,COc1ccccc1NC(=O)c1[nH]nc(C(C)C)c1Br,-4.147
16,Cc1ccc(CN2CCC3(CC2)CC(c2cccnc2)C(=O)N3C)o1.O=C(O)C(F)(F)F.O=C(O)C(F)(F)F (stereo not drawn),111.7
17,COc1ccc(CN2CCCCC2Cn2nc(C)nc2C)cc1F (stereo not drawn),112.6
18,OCCNc1nccc(-c2c[nH]nc2-c2ccncc2)n1,131
19,Cc1ccc(CN2CCOC3(CCN(C(=O)C4CC=CC4)CC3)C2)cc1.O=C(O)C(F)(F)F,15.78
20,NCCc1nc(N[C@@H](CO)c2ccccc2)c2ccccc2n1,20.3
21,O=C(c1cccnc1)N1CCC2(CNS(=O)(=O)c3cnccc3O2)C1 (stereo not drawn),123.8
22,O=C(NC1CC1)N1C[C@@H]2CCN(C(=O)c3cscn3)[C@@H]2C1,121.3

row,SMILES,Percent Effect [%]
1,CN(C)c1ncnc2c1CCN(C(=O)c1sccc1S(N)(=O)=O)C2,-19.94
2,COc1cc(N2CCCC(c3ncc[nH]3)C2)ncn1 (stereo not drawn),-14.93
3,CN(C)c1nc(N2CCCC2)nc2c1CCN(C(=O)c1ccoc1)CC2,-4.722
4,CCN(Cc1ccc2c(c1)OCCO2)C(=O)NCc1nncn1CC,99.19
5,CN(c1ccc(C#N)cn1)C1CCCN(Cc2noc(C3CC3)n2)C1 (stereo not drawn),3.102
6,O=C1NCC2(CCCN(C(=O)Nc3ccc4scnc4c3)CC2)O1 (stereo not drawn),-9.08
7,CCOc1ccc(N(C)Cc2nnc(C3CC3)o2)cc1,-1.111
8,COCCCSc1ccc(NCc2scnc2C)cc1,-22.23
9,Cc1ccc(CN(CCN(C)C)Cc2ncc[nH]2)s1,-6.049
10,CCC(Nc1cccc(Oc2ccc(C#N)cc2)c1)C(N)=O (stereo not drawn),17.41
11,CC(=O)N1CCN(c2ccc(Cl)nn2)C(=O)C1,106.1
12,Cc1ncccc1-c1cc2cccnc2n1CCCNC(=O)C1CC1.Cl,102.7
13,CN(CC(=O)NC(Cc1ccsc1)c1cccnc1)Cc1cccnc1.Cl (stereo not drawn),75.58
14,Cc1nc(N)sc1C(=O)N[C@H]1CN(CCO)C[C@@H]1C1CC1,15.87
15,COc1ccccc1N1CCN(C(=O)Cn2nc(C)c(C)c2C)C(C)C1 (stereo not drawn),5.362
16,O=C1CCc2cc(OCCN3CCc4cncnc4C3)ccc2N1,28.97
17,CC(C)=CCCN1CCN(C)C2(CCC(=O)N(C)CC2)C1 (stereo not drawn),4.747
18,Cc1ccc(-c2cn3c(n2)CO[C@@H](CNCc2cccnc2)C3)cc1,0.839
19,Fc1cccc(-c2nnn3c2COC(CNc2ncccn2)C3)c1 (stereo not drawn),-1.841
20,CC(NCc1ccccc1Cl)c1ccc2[nH]c(=O)[nH]c2c1 (stereo not drawn),97.6
21,CC1CCN(C(=O)c2ccn(COc3ccc(F)cc3)n2)CC1,3.69
22,CC(C)C(=O)N1CCC([C@@H]2C[C@H](C(F)F)n3ncnc3N2)CC1,105.2

row,SMILES,Percent Effect [%]
1,Cc1nn(C)c(N(C)C)c1CNCc1ccc(C(=O)N(C)C)cc1,123.8
2,Cc1nn(C)c(C)c1CC(=O)NCc1ccnc(OC2CCCC2)c1,-17.69
3,CC(C)Cc1nc(CN2CC(=O)N(C)c3ccccc3C2=O)no1,-12.92
4,CCc1nnc2n1CCN(C(=O)c1cn(-c3ccccc3)nn1)C2,104.4
5,CNC(=O)CN1CCC(NC(=O)C(C)Oc2ccccc2C#N)CC1 (stereo not drawn),0.1216
6,CC1CCN(C(CNC(=O)CCn2cccn2)c2cccs2)CC1 (stereo not drawn),3.155
7,CCOCC(=O)N1CCC(c2nccn2C)CC1,-1.738
8,O=S(=O)(NCC1CCOc2ccccc2C1)N1CCOCC1 (stereo not drawn),11.66
9,CNc1nc(C(=O)NCc2cccnc2N(C)C2CCCCC2)cs1,1.168
10,CCc1ccc(CCC(=O)N2CCC(=O)Nc3cccnc32)cc1,-4.556
11,Cn1nccc1-c1cnc2n1CCNC21CCN(C(=O)C2(C)CC2)CC1,92.03
12,Cc1ccc(C)c(C(O)CN(C)Cc2nnc3ccccn23)c1 (stereo not drawn),-3.237
13,CS(=O)(=O)N1CCC2(CC1)NCCn1c(-c3ccccc3)cnc12.O=C(O)C(F)(F)F.O=C(O)C(F)(F)F,-8.058
14,Cn1c(-c2ccccc2)nn(CCNS(=O)(=O)c2ccccc2Cl)c1=O,-1.369
15,COc1cccc(N2CCN(C(=O)C(O)c3ccccc3Cl)CC2=O)c1 (stereo not drawn),0.2128
16,CN(C)Cc1ccnc(C2CCCN2Cc2cc[nH]n2)n1 (stereo not drawn),-4.978
17,Cc1noc(CN(C)C(=O)c2n[nH]c(N)c2-c2ccccc2)n1,101.7
18,Cc1ccc(CN2CCCC3(CCN(Cc4ccc(C)o4)C3)C2)o1 (stereo not drawn),14.2
19,Cc1nc(NC2CCOCC2)cc(C2CCN2S(C)(=O)=O)n1 (stereo not drawn),120.8
20,Cn1ccc(C(=O)NC2CCC23CCN(C(=O)c2ccnnc2)CC3)c1 (stereo not drawn),9.055
